Measurements published in PubChem BioAssay.
Values without a mark were called inactive. For some of these results: Results with a measured potency or affinity are listed apart. Activity calls are given as the source filed them. Unless noted, how the calls were made is not given here.

What was measured:
[1] = antimalarial activity against Dd2 strain (AID 2302;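 active means growth inhibition above 50% at the single 2 µM test dose, taken to imply half-maximal potency below 2 µM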;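 further: 0% = DMSO untreated growth and 100% = chloroquine plus artemisinin killed control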); details: P. falciparum Dd2 in RBCs, LDH growth readout, 72 h; at 2 µM; stronger effect = higher value
[2] = human hepatoma cell viability loss – ATP luminescence, cytotoxicity control for P. falciparum antimalarial project, primary screen (AID 2303;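 active means inhibition above 50%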;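 further: 0% = DMSO wells and 100% = digitonin-killed cells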); details: HepG2 viability, 24-48 h, at 10 µM, stronger effect = higher value
[3] = molecular target: L-lactate dehydrogenase (Plasmodium falciparum (isolate CDC / Honduras)) (UniProt Q27743); assay: PfLDH activity inhibition – cell lysate, 3D7 strain, counter-screen for P. falciparum growth inhibition project (AID 2304);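 further: 0% = vehicle and 100% = reference inhibitor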; details: P. falciparum 3D7 crude extract, LDH APAD/NBT absorbance; at 2 µM; stronger effect = higher value
[4] = inhibition of 3D7 malaria parasite growth – strain 3D7 (AID 2306);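 further: 0% = DMSO wells and 100% = chloroquine plus artemisinin control wells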; details: P. falciparum 3D7 erythrocytic growth, LDH absorbance, 72 h; at 2 µM; stronger effect = higher value
[5] = molecular target: Calcium-dependent protein kinase 1 (Plasmodium falciparum (isolate 3D7)) (UniProt P62344); assay: PfCDPK1 kinase inhibitors, biochemical, TCAMS library (AID 1159585; cut-off not given, nearly all actives have IC50 up to about 0.98 µM;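 further: inhibitors leave more ATP so luminescence rises with inhibition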); details: recombinant PfCDPK1, Kinase-Glo ATP depletion luminescence
[6] = molecular target: Plasmodium falciparum protein kinase 6 (PK6, PF3D7_1337100) (UniProt Q8IDW1); assay: PfPK6 kinase inhibitors, biochemical, TCAMS library (AID 1159586); details: recombinant PfPK6, Kinase-Glo ATP depletion luminescence
[7] = molecular target: Protein kinase 7 (PK7), Plasmodium falciparum 3D7 (PF3D7_0213400) (UniProt Q7YTF7); assay: inhibition of Plasmodium PK7 catalytic activity – biochemical, TCAMS antimalarial set, Kinase-Glo luminescence (AID 1159587); details: recombinant PfPK7, Kinase-Glo ATP depletion luminescence
[8] = molecular target: Calcium-dependent protein kinase 4 (Plasmodium falciparum (isolate 3D7)) (UniProt Q8IBS5); assay: PfCDPK4 kinase inhibitors, biochemical, TCAMS library (AID 1159588; cut-off not given, nearly all actives have IC50 up to about 0.91 µM); details: recombinant PfCDPK4, Kinase-Glo ATP depletion luminescence
Chain of Calcium-dependent protein kinase 4 (Plasmodium falciparum (isolate 3D7)) (Q8IBS5 whole entry, looked up): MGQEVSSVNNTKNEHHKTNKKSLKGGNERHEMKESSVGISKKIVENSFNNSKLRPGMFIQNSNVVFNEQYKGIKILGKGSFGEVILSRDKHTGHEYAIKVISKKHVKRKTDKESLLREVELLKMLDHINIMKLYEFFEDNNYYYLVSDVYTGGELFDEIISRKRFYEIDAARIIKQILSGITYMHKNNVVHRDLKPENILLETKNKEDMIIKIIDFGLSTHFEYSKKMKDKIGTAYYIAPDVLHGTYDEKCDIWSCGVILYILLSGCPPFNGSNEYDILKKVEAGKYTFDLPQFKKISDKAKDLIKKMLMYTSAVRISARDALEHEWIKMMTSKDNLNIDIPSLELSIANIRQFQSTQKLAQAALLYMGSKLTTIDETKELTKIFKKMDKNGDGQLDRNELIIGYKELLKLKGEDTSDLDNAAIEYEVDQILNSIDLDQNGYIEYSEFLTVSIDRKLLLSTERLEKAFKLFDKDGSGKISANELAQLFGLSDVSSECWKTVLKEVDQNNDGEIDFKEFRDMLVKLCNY

Chain of Protein kinase 7 (PK7), Plasmodium falciparum 3D7 (PF3D7_0213400) (Q7YTF7 1-343): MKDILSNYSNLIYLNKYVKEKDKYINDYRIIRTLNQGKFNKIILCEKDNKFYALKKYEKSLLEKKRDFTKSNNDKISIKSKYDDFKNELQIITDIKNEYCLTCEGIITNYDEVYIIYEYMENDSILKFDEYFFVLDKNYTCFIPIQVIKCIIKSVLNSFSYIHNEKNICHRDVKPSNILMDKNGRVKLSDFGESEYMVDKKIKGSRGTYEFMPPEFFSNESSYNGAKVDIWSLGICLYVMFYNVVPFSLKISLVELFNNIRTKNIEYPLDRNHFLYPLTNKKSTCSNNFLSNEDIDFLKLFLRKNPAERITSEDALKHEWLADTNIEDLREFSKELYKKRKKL
Chain of Calcium-dependent protein kinase 1 (Plasmodium falciparum (isolate 3D7)) (P62344 whole entry, looked up): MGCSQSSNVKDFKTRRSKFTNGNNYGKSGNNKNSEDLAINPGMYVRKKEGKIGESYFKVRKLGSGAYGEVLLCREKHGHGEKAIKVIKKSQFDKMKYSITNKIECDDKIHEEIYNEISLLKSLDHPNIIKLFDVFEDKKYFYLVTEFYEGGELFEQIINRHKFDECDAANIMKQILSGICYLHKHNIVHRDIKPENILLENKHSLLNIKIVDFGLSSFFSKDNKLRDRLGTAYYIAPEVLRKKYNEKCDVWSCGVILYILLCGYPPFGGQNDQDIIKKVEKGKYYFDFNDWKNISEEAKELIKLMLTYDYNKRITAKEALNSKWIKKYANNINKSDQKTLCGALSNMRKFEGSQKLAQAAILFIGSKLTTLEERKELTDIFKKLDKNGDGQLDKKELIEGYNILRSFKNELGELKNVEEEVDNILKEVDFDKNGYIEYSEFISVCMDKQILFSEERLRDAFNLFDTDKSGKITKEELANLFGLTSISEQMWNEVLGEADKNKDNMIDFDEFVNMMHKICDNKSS
Chain of Plasmodium falciparum protein kinase 6 (PK6, PF3D7_1337100) (Q8IDW1 1-305): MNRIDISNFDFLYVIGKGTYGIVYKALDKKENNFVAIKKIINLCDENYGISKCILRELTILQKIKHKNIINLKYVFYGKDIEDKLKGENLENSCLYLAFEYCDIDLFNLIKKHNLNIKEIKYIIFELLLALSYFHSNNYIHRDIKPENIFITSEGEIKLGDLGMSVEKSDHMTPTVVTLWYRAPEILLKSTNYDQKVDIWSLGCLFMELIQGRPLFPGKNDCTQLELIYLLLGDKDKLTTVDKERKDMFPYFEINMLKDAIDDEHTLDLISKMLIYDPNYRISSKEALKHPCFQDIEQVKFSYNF
Chain of L-lactate dehydrogenase (Plasmodium falciparum (isolate CDC / Honduras)) (Q27743 whole entry, looked up): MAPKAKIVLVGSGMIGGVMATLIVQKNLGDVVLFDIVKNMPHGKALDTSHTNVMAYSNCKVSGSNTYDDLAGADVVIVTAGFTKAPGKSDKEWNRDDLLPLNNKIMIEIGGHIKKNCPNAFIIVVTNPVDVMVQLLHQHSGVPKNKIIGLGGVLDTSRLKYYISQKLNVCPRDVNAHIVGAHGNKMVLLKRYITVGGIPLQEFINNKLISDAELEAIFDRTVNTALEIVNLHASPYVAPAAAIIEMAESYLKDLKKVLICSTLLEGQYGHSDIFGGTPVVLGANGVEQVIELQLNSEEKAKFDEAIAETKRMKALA

Structure (SMILES) | growth inhibition [1] | inhibition [2] | inhibition [3] [%] | growth inhibition [4] | outcome [5] | outcome [6] | outcome [7] | outcome [8]
O=S(=O)(Nc1cccc(CCN2CCC(N3CCCCC3)CC2)c1)c1ccc2c(c1)OCCO2 | 5% | 8% | -1 | 91% (active) | inactive | inactive | inactive | inactive
O=c1ccc(CNc2nc(NCCc3ccccc3)nc3ccc(Cl)cc23)c[nH]1 | 16% | 9% | 2 | 99% (active) | inactive | inactive | inactive | inactive
FC(F)(F)c1cc(Nc2ncnc3ccc(Br)cc23)ccc1OCc1ccccc1 | 9% | 12% | 6 | 87% (active) | inactive | inactive | inactive | inactive
O=C(O)c1ccc2nc(-c3ccccn3)c(-c3ccccn3)nc2c1 | 18% | 3% | 4 | 97% (active) | inactive | inactive | inactive | inactive
CCCCCC(C)(C)NC[C@@H](O)[C@H](Cc1ccccc1)NC(=O)c1cc(NCC)cc(N2CCCC2=O)c1 | 97% (active) | 9% | -5 | 99% (active) | inactive | inactive | inactive | inactive
Cc1oc(-c2ccccc2)nc1CCOc1ccc(C[C@H](Nc2ccccc2C(=O)c2ccccc2)C(=O)NCc2ccccn2)cc1 | 54% (active) | -2% | -1 | 88% (active) | inactive | inactive | inactive | inactive
COc1ccc(CNCc2ccccc2)cc1-c1ccc(OC)c(S(=O)(=O)NCCN2CCCC2)c1 | 55% (active) | 14% | -5 | 100% (active) | inactive | inactive | inactive | inactive
N#Cc1cccc(CNC(=O)c2cccc(Nc3ccnc4ccc(F)cc34)c2)c1 | 26% | -1% | 0 | 87% (active) | inactive | inactive | inactive | inactive
c1ccc(-c2[nH]ncc2Nc2ccnc3ccccc23)nc1 | 98% (active) | 36% | 1 | 100% (active) | inactive | inactive | inactive | inactive
COc1cc2c(cc1OC)CN(CCc1ccc(NC(=O)c3cc4cc(OC(F)(F)F)ccc4[nH]3)cc1)CC2 | 20% | 36% | -3 | 99% (active) | inactive | inactive | inactive | inactive
Cc1cccc2[nH]c(-c3ccc(-c4ccc(CNC(C)C)cc4)cc3)nc12 | 62% (active) | 12% | 0 | 99% (active) | inactive | inactive | inactive | inactive
COc1ccc(-c2cc(C(=O)Nc3ccc4nc(-c5ccccc5)[nH]c4c3)[nH]n2)cc1 | 78% (active) | 77% (active) | 3 | 90% (active) | inactive | inactive | inactive | inactive
Cc1ccc(NC(=O)c2cccc(CN3CCCN(Cc4cccc(O)c4)CC3)c2)cc1F | 45% | 20% | -5 | 99% (active) | inactive | inactive | inactive | inactive
CCN(CC)CCN(Cc1ccc(-c2ccc(C(F)(F)F)cc2)cc1)C(=O)Cn1c(CCc2ccc(F)c(C#N)c2)nc(=O)c2ccccc21 | 55% (active) | 18% | -2 | 98% (active) | inactive | inactive | inactive | inactive
COCCOC(=O)C(=O)c1c(-c2ccccc2)c(-c2ccc(OC)c(OC)c2)c2c3cc(OC)c(OC)cc3ccn12 | 100% (active) | 4% | -2 | 101% (active) | inactive | inactive | inactive | inactive
NC1CCCN(Cc2ccc(-c3ccc(-c4nc5ccccc5[nH]4)s3)cc2)C1 (stereo not given) | 99% (active) | 40% | -2 | 102% (active) | inactive | inactive | inactive | inactive
CC(=O)CC(=O)N1CCN(c2ccccc2)CC1 | -6% | 54% (active) | -1 | 85% (active) | inactive | inactive | inactive | inactive
CC(C)CNCc1cccc(-c2ccc(CN(CCCN3CCN(C)CC3)C(=O)CCC3CCCC3)cc2)c1 | 89% (active) | 82% (active) | 0 | 98% (active) | inactive | inactive | inactive | inactive
CC(C)c1ccc(NC(=O)Nc2ccc(CCNCCCc3ccccc3)cc2)cc1 | 56% (active) | 22% | 1 | 101% (active) | inactive | inactive | inactive | inactive
COC(=O)c1ccc2c(-c3nc4ccc(OC)cc4[nH]3)c[nH]c2c1 | 31% | 0% | 5 | 95% (active) | inactive | inactive | inactive | inactive
